Tb PFK inh-1 – inhibitors of T. brucei phosphofructokinase; O15648; T. brucei PFK, ADP-Glo luminescence; Potency, µM (top dose mostly 57.5 µM), without a hit: at the highest dose activity, negative = inhibition, actives largely listed as inhibitors; hit rate 0.17% among 330,000; AID 485367;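 also: potency is read from the fitted curve at half-maximal effect; 0% = uninhibited 1x PFK enzyme wells and -100% = no-enzyme wells; nearly all actives have a fitted effect of over 60% in size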
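ADP-Glo luminescence quantified ADP after 45 min at room temperature, with 1.25 nM T. brucei PFK, 0.1 mM ATP and 0.5 mM fructose-6-phosphate in pH 8.0 TEA buffer. qHTS titrations up to 57 µM; curves classified by quality.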
p53 reactivation – restores transcriptional activity of mutant p53 | H1299 p53-A138V BP100-luciferase reporter, luminescence, 24 h | Potency, µM (highest dose often 92.2 µM), without a hit: at the highest dose activity change, positive = activation, hits mostly activators | hit rate 0.063% among 320,000 | AID 504706; also: potency is read from the fitted curve at half-maximal effect; % of control where 0% means no effect; nearly all actives have a fitted effect of over 45% in size
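H1299 (p53-null), stable ts p53-A138V + BP100-Luc; 1000 cells/well, Opti-MEM/10% FBS; cpd 4 pt, 1:5; 24 h, 37 deg C, 5% CO2; detection reagent 10 min RT; luminescence.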
gsp antagonist – antagonists of gsp mutant (McCune-Albright syndrome); gsp-mutant cells, cAMP HTRF, 30 min; Potency, µM (series often up to 76.9 µM), without a hit: at the highest dose activity change, negative = inhibition, hits mostly inhibitors; hit rate 0.4% among 340,000; calls by dose curve; cell line not stated here;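 also: intracellular cAMP measured with PDE inhibitor Ro 20-1724 present during compound exposure; potency is read from the fitted curve at half-maximal effect; % is scaled to controls: 0 for no effect and ±100 for the full control effect; nearly all actives have a fitted effect of over 65% in size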
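Measurement of cellular cAMP by homogeneous time-resolved fluorescence following a 30 min compound exposure at 37C. The PDE inhibitor […] was present throughout; the assay buffer was DPBS with 0.05% BSA and 0.005% Tween 20.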
RXFP1 antagonist – RXFP1 (human) relaxin receptor antagonism | Q9HBX9 | AID 1259400 | hit rate 0.59% among 350,000 | HEK293-RXFP1, relaxin-stimulated cAMP HTRF, 30 min; active compounds read low | activity change, negative = inhibition, % at 57.5 µM;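 active = activity change of -60% or lower, but not beyond a set lower limit; inconclusive = change between -60% and -40%, or beyond the set limit; inactive = change above -40%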; also: % is scaled to controls: 0 for no effect and ±100 for the full control effect
Target sequence (Q9HBX9 whole entry, looked up): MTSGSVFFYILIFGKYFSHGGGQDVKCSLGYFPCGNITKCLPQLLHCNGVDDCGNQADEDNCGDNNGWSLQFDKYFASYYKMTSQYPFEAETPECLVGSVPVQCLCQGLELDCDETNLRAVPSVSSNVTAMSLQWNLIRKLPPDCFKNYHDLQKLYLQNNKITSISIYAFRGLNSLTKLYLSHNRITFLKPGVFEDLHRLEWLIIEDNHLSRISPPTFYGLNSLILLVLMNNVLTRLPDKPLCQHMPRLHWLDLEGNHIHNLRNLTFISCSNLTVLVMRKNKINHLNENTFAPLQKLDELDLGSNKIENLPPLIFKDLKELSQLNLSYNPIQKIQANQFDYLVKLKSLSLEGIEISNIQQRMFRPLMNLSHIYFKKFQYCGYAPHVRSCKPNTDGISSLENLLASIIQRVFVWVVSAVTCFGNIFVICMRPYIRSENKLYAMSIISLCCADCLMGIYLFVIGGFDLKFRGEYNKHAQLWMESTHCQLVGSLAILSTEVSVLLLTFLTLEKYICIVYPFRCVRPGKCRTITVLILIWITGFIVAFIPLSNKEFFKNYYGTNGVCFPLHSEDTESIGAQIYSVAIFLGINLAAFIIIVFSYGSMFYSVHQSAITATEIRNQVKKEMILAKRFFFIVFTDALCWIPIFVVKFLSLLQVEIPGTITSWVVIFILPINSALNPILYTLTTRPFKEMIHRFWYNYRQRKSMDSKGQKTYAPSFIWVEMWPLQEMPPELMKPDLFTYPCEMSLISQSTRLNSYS
RXFP1 ag – activates the human relaxin receptor RXFP1; AID 2676; Potency, µM (titrated, usually from 57.5 µM), for the others: at the highest dose activation, hits mostly activators; Q9HBX9; HEK293T-RXFP1 cAMP TR-FRET, 30 min; response scale: percent of porcine relaxin response, buffer zero; hit rate 0.3% among 370,000; also: potency is read from the fitted curve at half-maximal effect; % is scaled to controls: 0 for no effect and ±100 for the full control effect; nearly all actives have a fitted effect of over 60% in size
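cAMP rise read by TR-FRET after 30 min, 37C compound exposure (up to 58 uM) in RXFP1-transfected HEK293 cells with Ro 20174 present. EC50 from Hill-equation fits, with 29 nM porcine relaxin as 100% and buffer as basal.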
gsp agonist – activates gsp, the McCune-Albright syndrome mutation; gsp mutant cells, cAMP HTRF, 30 min; Potency, µM (highest dose often 76.9 µM), for inactives: at the highest dose activation (cAMP increase), actives largely listed as activators; hit rate 0.13% among 340,000; AID 624287; active = well fitted activation curve with a large enough effect; inconclusive = small, poorly fitted or top-dose-only effect, or another doubt; inactive = no such curve, though single readings can be large or run the other way; cell line not stated here;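 also: phosphodiesterase inhibitor Ro 20-1724 added with compounds to block cAMP breakdown; potency is read from the fitted curve at half-maximal effect; nearly all actives have a fitted effect of over 60% in size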
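Cells stably selected in G418 were plated at 2000/well, grown 16-24 hr, then given compounds in DMSO with the PDE inhibitor […] (300 uM solution added) for 30 min at 37C; cAMP was read by HTRF.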
TbPFK ATP – orthogonal confirmation of T. brucei phosphofructokinase inhibitors | Potency, µM (series often up to 57.5 µM), without a hit: top-dose inhibition | Tb PFK enzyme, ATP depletion, Kinase-Glo Plus luminescence | hit rate 47% among 1,100 | shares compounds with Tb PFK inh-1; calls by dose curve; also: potency is read from the fitted curve at half-maximal effect; nearly all actives have a fitted effect of over 60% in size
Tb PFK inh-2 – validation of T. brucei phosphofructokinase inhibitors; shares compounds with Tb PFK inh-1; purified T. brucei PFK, ADP-Glo luminescence, 45 min; Potency, µM (highest dose often 57.5 µM), for the others: top-dose activity change, negative = inhibition, actives largely listed as inhibitors; hit rate 41% among 1,100;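 also: potency is read from the fitted curve at half-maximal effect; plate controls were full PFK enzyme control for no effect and no enzyme control for full effect; nearly all actives have a fitted effect of over 60% in size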
Numbers without * were called inactive; ? = inconclusive; · = no result given; [ ] = remark or other dose. An excerpt weighted towards active compounds, which were near 1.1% of everything screened. Unless noted, calls follow the shape of the dose curve; as a rule, active = well fitted curve in the direction sought with a large enough effect; inconclusive = small, poorly fitted or top-dose-only effect, or another doubt; inactive = no such curve, though single readings can be large; an effect the other way counts as inactive or inconclusive.

SMILES	Tb PFK inh-1	p53 reactivation	gsp antagonist	RXFP1 antagonist	RXFP1 ag	gsp agonist	TbPFK ATP	Tb PFK inh-2
O=C(c1ccc(NC(=S)Nc2ccc(Cl)c(Cl)c2)cc1)N1CCCC1	21µM*	-2%	-10%	-11	-1%	5%[15.4 µM]	?	?
O=C(N/N=C\c1ccc[nH]1)C1COc2ccccc2O1 (stereo not given)	24µM*	-1%	24%	10	1%	23%	9.5µM*	19µM*
COC(=O)C1=C(c2ccc3ccccc3c2)C[C@@H]2CC[C@H]1N2C(=O)NC(C)C	-10%	-14%	6%	·	0%	-6%	·	·
CN(C(=O)Cc1ccc(Cl)c(Cl)c1)C(CN1CCCC1)c1cccc(OCC(=O)O)c1 (stereo not given)	-13%	2%	11%	·	0%	·	·	·
O=C1C(Cl)=C(N2CCCCC2)C(=O)N1c1ccccc1	?	13%	-5%	4	1%	3%	-19%	13%
COc1cc(O)c2c(=O)c3c(O)ccc(O)c3oc2c1	?	3%	-8%	·	·	·	?	?
C=CCN1C(=O)N/C(=C/c2ccc(C)o2)C1=O	17µM*	1%	1%	2	-1%	-37%	17µM*	?
CCC(CO)(C(=O)OC1C[N+]2(C)CCC1CC2)c1ccccc1 (stereo not given)	-5%	2%	15%	-15	-2%	-1%[15.4 µM]	·	·
O=c1c2ccc(Cl)cc2[nH]c(=S)n1-c1cccnc1	1%	2%	5%	-35	2%	-4%[15.4 µM]	·	·
O=Cc1cn(Cc2ccc([N+](=O)[O-])cc2)c2ccccc12	17µM*	2%	-5%	-5	0%	21%	?	?
COc1ccc(CNCCc2ccc(Cl)cc2Cl)cc1	0%	7%	6%	6	0%	17%[15.4 µM]	·	·
O=C(CN1CCCCC1)c1cccc(Br)c1	5%	22%	10%	-7	0%	-18%	·	·
O=C(O)c1cccc(-n2cccc2/C=N/O)c1	21µM*	4%	7%	-10	-1%	19%	?	?
O=C1Nc2ccccc2Oc2ccccc21	·	·	·	-8	·	-14%	·	·
Cc1ccc(-c2nnn3c2nc(NCCc2ccc(S(N)(=O)=O)cc2)c2ccccc23)cc1	?	-12%	9%	-8	?	0%[15.4 µM]	?	?
CC(C)OCC(O)CN1CC2C[C@@H](C1)Cn1c2cccc1=O (stereo not given in full)	0%	3%	4%	-3	0%	?	·	·
Cc1cccc(N2CCN(C(=O)Cn3sc4nc(C)cc(C)c4c3=O)CC2C)c1 (stereo not given)	15µM*	-6%	-22%	-28	1%	-40%	2%	-6%
COc1ccc(C(=O)c2c(C)n(CCN3CCOCC3)c3ccccc23)cc1	·	·	·	50	·	·	·	·
Cc1ccc(Cl)cc1NC(=O)C[n+]1ccc(Cc2ccc([N+](=O)[O-])cc2)cc1	?	0%	1%	4	0%	3%	?	?
O=C(Nc1ccc2c(c1)OCCO2)c1cccn(Cc2ccccc2)c1=O	·	·	·	·	1%	·	·	·
COc1ccccc1-n1c(-c2ccccc2F)nc2ccccc2c1=O	·	·	1%	-26	·	24%	·	·
N=C(N)c1c(O)n(C2CCCCC2)c(=O)n(C2CCCCC2)c1=O	-6%	-17%	-24%	-17	2%	-22%	·	·
O=C(Cc1ccccc1)N1CCN(Cc2c[nH]c3ccccc23)CC1	6%	2%	3%	-5	0%	?	·	·
O=C(COc1ccc(F)cc1Cl)Nc1ccc(S(=O)(=O)Nc2nccs2)cc1	1.2µM*	-2%	?	9	4%	-2%	0.95µM*	1.1µM*
Oc1cc2c(cc1O)C1c3ccc(O)c(O)c3OCC1(O)C2 (stereo not given)	?	5%	-28%	·	-1%	·	?	0.85µM*
SMILES	Tb PFK inh-1	p53 reactivation	gsp antagonist	RXFP1 antagonist	RXFP1 ag	gsp agonist	TbPFK ATP	Tb PFK inh-2
COCCCNC(=O)c1cc(=O)n(Cc2ccc(Cl)cc2)c2ccccc12	11µM*	8%	11%	-8	2%	-2%[15.4 µM]	24µM*	?
COC(=O)C1=C(c2ccc(F)cc2F)C[C@@H]2CC[C@H]1N2C(=O)N1CCC(O)(c2ccc(Cl)cc2)CC1	4%	4%	-20%	·	1%	3%	·	·
CCCCCc1nnc(NC(=O)Cc2cccs2)s1	?	4%	-3%	0	2%	-25%	?	?
Cc1ccccc1S(=O)(=O)N(C)C[C@@H]1OCc2ccccc2-c2c(n(C)c3ccccc23)C(=O)N([C@H](C)CO)C[C@@H]1C	·	·	·	-6	·	12%	·	·
COc1ccc(/C=C/C(=O)Nc2ccccc2C(=O)O)cc1	?	-8%	?	-13	3%	11%[15.4 µM]	-31%	?
Clc1ccccc1N1CCN(Cc2ccc3c(c2)OCO3)CC1	1%	·	4%	-17	2%	3%	·	·
CC1C(c2cccs2)=[N+]([O-])C(C)(C(=O)c2ccc(F)cc2)N1O (stereo not given)	·	·	1%	-15	·	-4%	·	·
Cc1ccc(C(C)(C)C)c(OCC(=O)Nc2ccc(Cl)cc2C(=O)c2ccccc2)c1	·	·	·	-7	3%	·	·	·
Clc1ccc(COn2ccnc2)cc1Cl	?	-4%	-2%	-1	0%	0%	·	·
Cc1c(Br)c([N+](=O)[O-])nn1CC(=O)Nc1cccc2nonc12	7.6µM*	6%	-32%	12	1%	25%[15.4 µM]	4.8µM*	2.7µM*
O=C(Nc1nnc(-c2ccccc2)s1)c1ccccc1O	?	?	-26%	-3	8%	-14%[15.4 µM]	-28%	?
Cn1c(=O)oc2cc(S(=O)(=O)N3CCOCC3)ccc21	·	·	6%	6	3%	-1%	·	·
O=C1Nc2ccccc2N(O)N1c1ccc(Cl)c(Cl)c1	11µM*	-4%	5%	19	-3%	19%[15.4 µM]	?	-15%
CCn1cc(/C=N\NC(=O)Cc2ccc(Cl)cc2)cn1	19µM*	15%	3%	3	1%	-17%	7.6µM*	15µM*

Source: PubChem BioAssay
